This is a sample that favours compounds with a hit; in the whole collection about 2.6% have one here.
p53ts 32C tox: kills p53ts cells at the permissive temperature; H1299-p53A138V at 32C, ATP luminescence viability, 24 h; Potency, µM (top dose mostly 46.1 µM), for inactives: top-dose activity change, negative = cytotoxicity, usual class: cytotoxic; hit rate 0.93% among 130,000;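 also: 0% = DMSO and -100% = full killing by reference compound; nearly all actives have a fitted effect of over 55% in size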
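H1299-p53 A138V cells (temperature-sensitive p53) exposed 24 h to up to 46 uM compound at 32C, where p53 is wild-type in conformation. Viability read as ATP luminescence and normalised to DMSO and 100 uM tamoxifen. AC50 fitted with the Hill equation.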
Luciferase inh: firefly luciferase inhibition; P08659; purified firefly luciferase, luminescence, 8 min; Potency, µM (top dose mostly 57.1 µM), inactives show top-dose activity change, negative = inhibition, actives largely listed as inhibitors; hit rate 2.2% among 72,000; also: nearly all actives have a fitted effect of over 40% in size
Target sequence (P08659 whole entry, looked up): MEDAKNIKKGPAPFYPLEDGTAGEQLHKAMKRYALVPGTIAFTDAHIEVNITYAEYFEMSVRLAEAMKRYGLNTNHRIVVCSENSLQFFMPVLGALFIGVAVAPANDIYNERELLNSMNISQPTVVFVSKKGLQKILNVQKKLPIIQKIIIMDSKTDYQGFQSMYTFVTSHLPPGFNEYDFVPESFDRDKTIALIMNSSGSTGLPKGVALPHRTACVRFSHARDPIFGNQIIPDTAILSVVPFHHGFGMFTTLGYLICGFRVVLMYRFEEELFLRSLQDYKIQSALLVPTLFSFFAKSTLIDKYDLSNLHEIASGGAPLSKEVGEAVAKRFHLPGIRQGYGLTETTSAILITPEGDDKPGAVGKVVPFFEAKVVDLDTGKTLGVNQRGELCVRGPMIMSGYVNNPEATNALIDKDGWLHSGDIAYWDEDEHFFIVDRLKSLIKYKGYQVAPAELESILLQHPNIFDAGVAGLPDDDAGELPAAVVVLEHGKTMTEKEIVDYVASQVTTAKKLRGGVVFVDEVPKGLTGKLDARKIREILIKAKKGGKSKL
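qHTS concentration-response profiling: light output of P. pyralis luciferase with luciferin and 10 uM ATP, imidazole buffer pH 7.2. Read by luminescence after 8-min room-temperature incubation.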
p53ts 39C kill: p53ts cell cytotoxicity, nonpermissive temperature. H1299-p53A138V viability at 39C, ATP luminescence, 24 h. hit rate 1.5% among 130,000. Potency, µM (highest dose often 46.1 µM), for the others: top-dose activity change, negative = cell killing, actives largely listed as cytotoxic; also: nearly all actives have a fitted effect of over 55% in size
* hit, by the source's call; ? = inconclusive; . = not tested or not shown; [ ] = dose if it differs, or a comment. Calls follow the shape of the dose curve; as a rule, active = well fitted curve in the direction sought with a large enough effect; inconclusive = small, poorly fitted or top-dose-only effect, or another doubt; inactive = no such curve, though single readings can be large; an effect the other way counts as inactive or inconclusive. Unless noted, % is scaled to controls: 0 for no effect and ±100 for the full control effect; potency is read from the fitted curve at half-maximal effect.

SMILES	p53ts 32C tox	Luciferase inh	p53ts 39C kill
c1ccc(-c2ccc(N3CC4(CCNCC4)C3)cc2)cc1	20µM*	-7%[11.4 µM]	16µM*
Clc1ccccc1-c1nc(-c2cccnc2)no1	10µM*	13µM*	13µM*
COc1ccc(-c2nnc(SC(C)C(=O)Nc3ccc4c(c3)OCCO4)o2)cc1 (centres undefined)	16µM*	20µM*	13µM*
O=C(Cn1cnc2ccccc2c1=O)Nc1ccc2c(c1)OCCO2	?	13µM*	?
Cc1cc(SCC(=O)Nc2nsc(-c3ccc(C(C)(C)C)cc3)n2)nc2ccccc12	-8%	.	-1%
Cc1ccccc1-n1c(C)nnc1SCc1nc2ccccc2s1	-8%	20µM*	-15%
O=C(CSc1nc2ccccc2c2nc(-c3ccccc3)nn12)Nc1ccc(F)cc1	2%	.	5%
CN(C)c1ccc(CNC(=O)Cc2ccc(NC(=O)N3CCCCc4ccccc43)cc2)cc1	-5%	.	-8%
Cn1c(SCC(=O)N2CCOCC2)nnc1-c1ccc(Cl)cc1Cl	.	2%[25.5 µM]	.
COc1ccc2nc(Nc3nc(C)c(CCC(C)C)c(=O)[nH]3)nc(C)c2c1	18%	0%	13%
COc1ccc(N2CCN(CCCNC(=O)c3cc(Nc4ccccc4OC)nc4ccccc34)CC2)cc1	1%	.	?
O=C(Nc1ccc(Cl)c(Cl)c1)c1cc(S(=O)(=O)N2CCN(c3cccc(Cl)c3)CC2)ccc1F	12%	.	-22%
O=C(CCCN1C(=O)C(c2ccccc2)Oc2cccnc21)Nc1ccc(Br)cc1F (centres undefined)	-1%	.	-24%
O=C(NCC1(c2ccccc2)CCCC1)C(=O)Nc1cccc(Br)c1	8%	.	2%
O=C(c1cc(-c2ccncc2)nc2ccccc12)N1CCN(c2ccccn2)CC1	-16%	-13%	-25%
CCOc1ccc(C2=C(C(=O)CC)Sc3nncn3N2C(=O)CC)cc1	11µM*	.	?
CSc1cccc(NC(=O)COc2ccccc2)c1	-5%	-12%	2%
Cc1cccc(CNc2ccnc(-c3ccc(C(=O)N(C)C)cc3)n2)c1	-3%	0%[2.29 µM]	-5%
COc1ccccc1OCCCSc1nc(-c2ccc(C(C)(C)C)cc2)nc2cc(=O)[nH]n12	81%	.	15%
Cc1nc2c(c(C)c1CCC(=O)Nc1ccc(F)cc1)c(=O)n(C)c(=O)n2C	-4%	.	-3%
CCCOc1cccc(C2c3c(-c4ccccc4O)n[nH]c3C(=O)N2Cc2ccco2)c1 (centres undefined)	?	.	32µM*
CCS(=O)(=O)c1ncc(N(Cc2ccccc2)Cc2ccco2)c(C(=O)Nc2cccc(Cl)c2C)n1	4%	.	3%
O=C(Nc1nc2c(s1)CCCC2)c1cc(-c2ccc3c(c2)OCO3)nc2ccccc12	.	.	-6%
CCOc1ccc(C(=O)Nc2c(C(=O)c3ccc(OC)cc3)oc3ccccc23)cc1	5%	.	3%
COc1ccc2[nH]cc(CCNc3cc(-c4ccccc4OC)ncn3)c2c1	-8%	-3%[2.29 µM]	-15%
SMILES	p53ts 32C tox	Luciferase inh	p53ts 39C kill
Cc1cc(C(=O)CN2C(=O)c3ccccc3S2(=O)=O)c(C)n1CC1CCCO1 (centres undefined)	2.5µM*	16µM*	1µM*
CC(=NCc1ccco1)c1c(C)[nH]n(-c2nc3ccccc3s2)c1=O	?	2µM*	7.9µM*
O=C(Nc1ccccn1)c1ccc2ccccc2n1	16µM*	3.2µM*	16µM*
O=C(CSc1nc2ccccc2o1)Nc1nc2c(s1)CCCC2	?	10µM*	13µM*
O=C(Nc1ccc2c(c1)OCO2)c1cncc(Br)c1	.	-15%[25.5 µM]	.
COc1ccc(CNC(=O)Cn2c(SCC(=O)N(C)c3ccccc3)nc3ccccc32)cc1	-6%	.	-18%
CN(C)c1ccc(/C=C(\C#N)c2nc3ccccc3c(=O)[nH]2)cc1	0.32µM*	.	0.32µM*
CCC(=O)N1CCCc2cc(S(=O)(=O)N3CCC(C(=O)NC4CCC(C)CC4)CC3)ccc21 (centres undefined)	8%	.	-24%
CCOc1cc(C2C(C(N)=O)=C(C)Nc3ncnn32)cc(Br)c1O (centres undefined)	3%	.	1%
COc1cccc(NC(=O)Cn2cnc3c(nc4n3CCCCC4)c2=O)c1	2%	.	.
O=C(CSc1nnc(-c2ccccc2Br)n1-c1ccccc1)c1ccc(F)cc1	13%	.	-9%
COc1ccccc1NC(=O)C1=C(C)Nc2nc(SCc3ccccc3Cl)nn2C1c1cccnc1 (centres undefined)	-14%	.	10µM*
COc1cccc(Cn2cnc3c2c(=O)n(C)c(=O)n3C)c1	-5%	.	6%
COc1ccc(-c2nc(CSCC(=O)NCCC(C)C)c(C)o2)cc1OC	9%	.	-8%
c1ccc(SCCOCCn2cncn2)cc1	-24%	2%	?
COc1ccc(C(=O)Nc2ccc3oc(-c4ccc5ccccc5c4)nc3c2)cc1Br	-7%	.	?
O=C(Nc1ccc(Cl)c(C(F)(F)F)c1)C(Cc1ccccc1)NS(=O)(=O)c1cccc2nsnc12 (centres undefined)	3%	.	13%
Cc1ccc(CSc2nc3ccncc3n2Cc2nc(-c3ccccc3C)oc2C)cc1	13µM*	.	7.9µM*
Cc1c(Cl)cccc1-n1ncc(C(=O)N2CCC(C)CC2)c1C1CCN(C(=O)OC(C)(C)C)CC1	6%	.	2%
Cc1cc(C(=O)COC(=O)CNC(=O)c2ccco2)c(C)n1Cc1ccco1	.	.	16%
COC(=O)N1CCC2(CC1)CN(c1ccc(-c3ccccc3)cc1)C2	-15%	-1%[11.4 µM]	-14%
CCCCC(=O)Nc1cc2nn(-c3ccc(OC)cc3)nc2cc1C	0%	-8%	-10%
CC(NC(=O)c1cccc(Nc2nc3ccccc3n3nnnc23)c1)c1ccccc1 (centres undefined)	-4%	.	.
COc1cc(C(=O)Nc2ccc3c(c2)OCCO3)ccc1OC(F)F	16µM*	16µM*	13µM*
COc1ccc2c(c1)[C@]1(C)CCC[C@](C)(CO)[C@@H]1CC2	.	3%[11.4 µM]	.
SMILES	p53ts 32C tox	Luciferase inh	p53ts 39C kill
CCOCC(=O)Nc1ccc2c(c1)OCCO2	-21%	-12%	-17%
Cc1ccc2ncc(C(=O)Nc3cccc(C(F)(F)F)c3)c(=O)n2c1	-3%	.	4%
CC(C)c1ccc(C(=O)CC2(O)C(=O)N(CCc3ccccc3)c3ccc(Cl)cc32)cc1 (centres undefined)	?	.	16µM*
COc1cc2ccccc2cc1C(=O)Nc1ccc2oc(-c3cccc(C)c3)nc2c1	-8%	.	-9%
O=C(Nc1ccc2nc3n(c(=O)c2c1)CCCCC3)c1ccccn1	?	13µM*	?
CC(=O)c1ccc(NC(=O)Nc2ccc3snnc3c2)cc1	-5%	.	?
CCOc1ccc(-c2nc3cc(NC(=O)COc4cccc(C)c4)ccc3o2)cc1	-8%	.	-5%
CCCN(CCC)CCCNC(=O)c1cc2c(-c3ccc(Cl)cc3)nn(C)c2s1	-10%	.	13µM*
Cc1cnc(C(=O)Nc2ccc3c(c2)CCC3)cn1	?	16µM*	?
O=C(Nc1ccc(N2CCCCC2)c(C(=O)O)c1)c1ccco1	3%	-1%	7%
C[C@@H](CN1CCC(Cc2ccccc2)CC1)[C@H](O)c1ccc(O)cc1	-21%	2%	10%
CCOc1ccc(CN2C(=O)C(=O)c3cccc(C)c32)cc1OC	-2%	.	13µM*
Cc1[nH]nc(-c2ccc(O)cc2O)c1-c1ccc(Cl)cc1	16%	6%	2%
Cc1ccc(Nc2c(-c3c[nH]c4ccccc34)nc3ccccn23)cc1	?	.	16µM*
CCCCCCS(=O)Cc1ccccc1 (centres undefined)	6%	0%	7%
